For assay [1], the system named is Human papillomavirus type 1a protein E7 (residues 44-93). Description: small molecules binding HPV E7 44-93 – biochemical, small-molecule microarray, residues 44-93, 635 nm fluorescence, primary screen (AID 1108).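 Also: E7 fragment applied at 1 µg/mL in TBST for 1 h at 4 C; score combines spot fluorescence with its signal to noise ratio.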 The following applies: fluorescence 635 nm, higher = more signal.
Assay [2] is described as follows: hepatitis C replication reporter changes, two-sided – Huh7 cells, luciferase reporter, HCV replication inhibitor project, primary screen (AID 1109).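 Also: huh7 hepatoma cells harbouring a luciferase neomycin HCV replicon reporter; luciferase luminescence as measure of HCV replicon replication; test concentration not given here.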 Conditions: Huh7 HCV replicon luciferase reporter, 48 h; higher = more signal. Background: Reporter assays use an easily measured gene product as a stand-in for the process of interest.
Assay [3] has as its target Left-right determination factor 2 (Homo sapiens) (UniProt O00292). Kind of assay: small molecules binding LEFTY2 protein – biochemical, small-molecule microarray, 635 nm fluorescence scan, primary screen (AID 1110). The following applies: higher = more signal.
Assay [4] addresses Calmodulin-1 (Homo sapiens) (UniProt P0DP23). Kind of assay: small molecules binding calmodulin-1 with EGTA – biochemical, small-molecule microarray, Cy5-labelled CALM1, profiling panel (AID 1111).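 Also: labelled calmodulin applied in Tris saline Tween buffer holding calcium plus EGTA and DTT.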 Conditions: Cy5-CALM1 binding fluorescence, higher = more signal.
For assay [5] the target is unchanged. Kind of assay: small molecules binding Ca-loaded calmodulin-1 – biochemical, small-molecule microarray, Cy5-labelled CALM1, plus calcium, artefact control for SMM control-protein annotation, profiling panel (AID 1112).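 Also: score merges spot fluorescence with signal to noise from triplicate slides.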 Conditions: Cy5-CALM1 binding fluorescence, higher = more signal.
The nature of assay [6]: probe aWnt5a binding to arrayed compounds – biochemical, biotinylated probe, 635/667 nm fluorescence, primary screen (AID 1113).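 Also: score merges 667 nm fluorescence intensity with signal-to-noise per printed feature.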 Conditions: small-molecule microarray, higher = more signal.
The nature of assay [7]: probe aShh binding to arrayed compounds – biochemical, biotinylated probe, 635/667 nm fluorescence, primary screen (AID 1114).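 Also: probe is biotin-labelled aShh protein from a stem cell growth factor screen; measures binding of labelled protein to compounds printed on the slide; score merges feature fluorescence at 667 nm with signal-to-noise.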 Conditions: small-molecule microarray, higher = more signal.
A short description of assay [8]: probe aNog binding to arrayed compounds – biochemical, biotinylated probe, 635/667 nm fluorescence, primary screen (AID 1115).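 Also: probe is biotinylated aNog protein used at 0.15 µg/mL for 1 h at 4 C; z-score combines 667 nm fluorescence of each spot with its signal to noise.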 The following applies: small-molecule microarray, higher = more signal.
The target in assay [9] is Torsin-1A-interacting protein 1 (Homo sapiens) (UniProt Q5JTV8). Description: compound microarray binding of lysate hLAP1 – cell lysate, small-molecule microarray, COS7 lysate, 635/667 nm fluorescence, primary screen (AID 1116). The following applies: 635 nm fluorescence, higher = more signal.
Torsin-1A-interacting protein 1 (Homo sapiens), sequence (Q5JTV8 whole entry, looked up): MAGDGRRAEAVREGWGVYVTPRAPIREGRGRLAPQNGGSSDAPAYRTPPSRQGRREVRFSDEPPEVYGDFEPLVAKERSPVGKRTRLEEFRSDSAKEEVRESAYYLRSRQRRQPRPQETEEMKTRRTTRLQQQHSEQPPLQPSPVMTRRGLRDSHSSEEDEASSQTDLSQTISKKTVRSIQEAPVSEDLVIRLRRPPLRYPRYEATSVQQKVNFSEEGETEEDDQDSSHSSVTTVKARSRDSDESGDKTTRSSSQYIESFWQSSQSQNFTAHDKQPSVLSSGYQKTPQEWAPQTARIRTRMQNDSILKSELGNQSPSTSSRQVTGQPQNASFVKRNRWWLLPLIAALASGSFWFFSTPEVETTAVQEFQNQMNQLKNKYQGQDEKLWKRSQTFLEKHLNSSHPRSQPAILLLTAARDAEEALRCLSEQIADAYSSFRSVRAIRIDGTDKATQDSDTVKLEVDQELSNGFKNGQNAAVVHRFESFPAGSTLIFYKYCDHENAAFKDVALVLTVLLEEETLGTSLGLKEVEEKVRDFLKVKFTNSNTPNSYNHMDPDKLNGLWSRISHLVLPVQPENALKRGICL
The target of assay [10] is Alpha-bungarotoxin (Bungarus multicinctus) (UniProt P60615). Kind of assay: compounds binding labelled alpha-BTX control protein – biochemical, small-molecule microarray, Alexa647 label, 635/667 nm fluorescence, artefact control for SMM control protein annotation, profiling panel (AID 1117). The following applies: alpha-BTX-A647 binding fluorescence, higher = more signal.
Alpha-bungarotoxin (Bungarus multicinctus), sequence (P60615 whole entry, looked up): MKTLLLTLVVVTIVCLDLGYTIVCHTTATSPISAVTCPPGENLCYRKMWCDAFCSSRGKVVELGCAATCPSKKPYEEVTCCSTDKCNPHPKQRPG

Left-right determination factor 2 (Homo sapiens), sequence (O00292 whole entry, looked up): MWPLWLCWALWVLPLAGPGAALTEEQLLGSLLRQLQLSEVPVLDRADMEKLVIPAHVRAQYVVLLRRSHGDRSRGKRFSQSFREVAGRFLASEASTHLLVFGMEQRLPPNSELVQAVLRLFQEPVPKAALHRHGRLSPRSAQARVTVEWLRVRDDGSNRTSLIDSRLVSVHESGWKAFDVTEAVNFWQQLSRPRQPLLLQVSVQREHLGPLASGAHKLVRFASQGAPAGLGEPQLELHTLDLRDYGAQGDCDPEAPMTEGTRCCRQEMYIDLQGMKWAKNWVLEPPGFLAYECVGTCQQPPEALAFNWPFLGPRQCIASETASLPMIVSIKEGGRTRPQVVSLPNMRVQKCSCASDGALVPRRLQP

For the molecule `CCN1C(=O)[C@H]2[C@H]3[C@H](O)[C@H](O)CC(=NNC(=O)OCc4ccc(OC)cc4)[C@@H]3CC[C@H]2C1=O`, the composite z-score in [1] was -0.246; in assay [3], -0.0843; in [4] it was -0.484; in assay [5], -0.732; in [6] it was -0.261; in assay [7], 0.401. Besides, the composite z-score in [8] is -0.272; in assay [9], -0.717; in assay [10], 0.374. The z-score in assay [2] is -0.193.

Take `CCc1cc2c(nc1CC)CCN(CCC(C)=NO[C@@H](C)c1cn([C@H](CO)Cc3ccccc3)nn1)C2`: the composite z-score in assay [1] is -0.296; in assay [3] it was 0.483; in [4] it was -0.41; in [5] it was -0.555; in assay [6] it was -0.096; in assay [7] it was -0.147. In addition, the composite z-score in assay [8] was -0.203; in [9] it was -0.11; in [10], 0.312. Besides, the z-score in [2] was -2.1.

For the molecule `COC(=O)CC=C[C@@H](C)[C@@H](C=NOCC[C@@H]1C=C[C@H](OC(C)=O)[C@@H](COC(C)=O)O1)OC`, the composite z-score is 0.107 in assay [1]; 0.589 in [3]; -1 in assay [4]; -1.78 in [5]; -0.0346 in assay [6]; 0.284 in [7]. In addition, the composite z-score in assay [8] is -0.205; in assay [9], 0.473; in [10], -0.484. Further, in [2], the z-score is -0.488.

For `Cn1c(=O)n2n(c1=O)[C@H]1[C@H](O)[C@@H]3O[C@@H]3C(=NOCc3ccccc3)[C@H]1CC2`, the composite z-score was 0.729 in assay [1]; -0.0238 in [3]; -0.17 in assay [4]; 0.33 in [5]; -0.232 in assay [6]; -0.0339 in [7]. Also, the composite z-score in assay [8] is -0.0524; in [9] it was -0.0588; in [10], 0.0868. Moreover, the z-score in [2] is -1.28.

Regarding `CCOC(=O)[C@H](Cc1ccccc1)NC(=O)CCC1CC(OC(=O)NCc2cccc3ccccc23)CC2(CCCC(COC(=O)NCCC(C)C)O2)O1` (stereo not given in full), the composite z-score in assay [1] was -2.01; in [3], 0.215; in assay [4], 0.56; in assay [5], -0.29; in assay [6], -0.13; in assay [7], 0.0141. The composite z-score in [8] was -0.372; in assay [9], -0.0831; in [10], 1.09. In addition, in assay [2], the z-score was -0.134.

`COc1cccc([C@H]2Oc3ccc(OC)cc3C(=NOC[C@@H](O)[C@H]3O[C@@H]4OC(C)(C)O[C@@H]4[C@H]3O)[C@@H]2O)c1`: the composite z-score in [1] is 0.0743; in assay [3], 0.583; in assay [4], -0.284; in [5] it was -0.273; in assay [6], -0.139; in assay [7] it was -0.304. Moreover, the composite z-score in [8] was -0.409; in [9], 0.64; in assay [10], -0.106. In assay [2], this molecule registered a z-score of 4.33.

On to `CCCNC(=O)OC[C@H]1O[C@H](c2ccccc2)C=C[C@@H]1Oc1ccc(OC)cc1`, for which the composite z-score in assay [1] is -0.823; in assay [3], 0.424; in assay [4], -0.598; in [5], -0.202; in assay [6] it was -0.132; in [7] it was -0.153. Moreover, the composite z-score in assay [8] is -0.343; in assay [9], 0.124; in [10], -0.0001. The z-score in assay [2] was -0.974.

Regarding `CCOC(=O)NN=C1C[C@@H](O)[C@@H](O)[C@@H]2[C@@H]3C(=O)N([C@@H](C)c4ccccc4)C(=O)[C@@H]3CC[C@@H]12`, the composite z-score in [1] is 0.207; in assay [3], 0.937; in [4], -0.762; in assay [5] it was -2.03; in assay [6], -0.191; in assay [7] it was -0.476. For the same molecule, the composite z-score in [8] is -0.12; in assay [9], 1.41; in [10], -0.778. This molecule also yielded a z-score in assay [2] of 0.0672.

Take `O=C(NN=C1C[C@@H](O)[C@@H](O)[C@@H]2[C@@H]3C(=O)N(C4CCCCC4)C(=O)[C@@H]3CC[C@@H]12)OCc1ccccc1`: the composite z-score was -0.671 in assay [1]; 0.482 in assay [3]; -0.367 in assay [4]; -0.606 in assay [5]; -0.115 in assay [6]; 0.0156 in [7]. Further, the results for the composite z-score in [8], in assay [9] and in assay [10] were -0.0522, -0.534 and -0.0382, respectively. The z-score in [2] is -0.771.

For the molecule `CCOC(=O)[C@H](CC(C)C)NC(=O)CCC1CC(OC(=O)NCc2ccc3c(c2)OCO3)CC2(CCCC(COC(=O)NCC(c3ccccc3)c3ccccc3)O2)O1` (stereo not given in full), the composite z-score in assay [1] was 0.506; in assay [3] it was 0.426; in assay [4], -0.378; in assay [5], -0.443; in assay [6], -0.169; in assay [7], -0.262. In addition, the composite z-score is -0.137 in assay [8], 0.126 in assay [9] and 0.443 in assay [10]. The z-score in assay [2] was -0.0319.

Regarding `CCCNC(=O)OC[C@H]1O[C@H](CCON=Cc2ccc(C(=O)N3[C@H](c4ccc(C)cc4)[C@@H](C)CC[C@H]3C(=O)OC)cc2)C=C[C@@H]1Oc1ccc(OC)cc1`, the composite z-score in assay [1] was 0.993; in [3] it was 0.534; in [4] it was 0.263; in [5] it was -0.0711; in assay [6], 0.111; in assay [7] it was -0.493. In addition, the composite z-score was -0.0234 in assay [8], 0.943 in assay [9] and 0.497 in assay [10]. For the same molecule, the z-score in assay [2] was -1.85.

On to `COc1ccc(O[C@H]2C=C[C@@H](c3ccccc3)O[C@@H]2COC(=O)CCC(C)=NOC[C@@H](O)[C@H]2O[C@@H]3OC(C)(C)O[C@@H]3[C@H]2O)cc1`, for which the composite z-score in assay [1] was 1.07; in assay [3] it was 0.706; in assay [4] it was -0.166; in [5], -0.627; in assay [6], 0.0001; in assay [7], -0.291. Further, the composite z-score is -0.232 in assay [8], 0.419 in assay [9] and 0.0391 in [10]. For the same molecule, in assay [2], the z-score was -0.0939.

Values taken from PubChem BioAssay.
